C diff HTS – inhibitors of Clostridium difficile growth. Clostridium difficile clinical isolate growth, OD600, 24 h; stronger effect = lower value. hit rate 0.25% among 86,000. AID 1259249. growth activity, negative = inhibition, % at 16 µg/mL (by protocol);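 active = mean growth activity at or below -80% and every replicate also at or below -80%; inconclusive = mean at or below -80% but some replicate above -80%; inactive = mean growth activity above -80%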
Pf Dd2 growth – blocks growth of Plasmodium falciparum Dd2 parasites. activity change, % at 10 µM. hit rate 2.3% among 94,000. P. falciparum Dd2 growth, SYBR Green, 72 h; stronger effect = lower value. AID 1159554; in the data active = activity change below about -80%; inconclusive = no clear call, values can overlap the other calls
T cruzi growth-1 – blocks T. cruzi growth in NIH3T3 culture; hit rate 5.9% among 77,000; AID 624255; T. cruzi beta-gal in NIH3T3, GalScreen luminescence, 90 h; inhibition, % at 8.34 µM;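 active = mean inhibition above about 93%, with at least 55% of replicates each passing it, limit read from the data, passing the limit was not always enough; inconclusive = only one of those two conditions holds; inactive = neither condition holds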
T cruzi growth-2 – blocks T. cruzi growth in NIH3T3 host cells | hit rate 72% among 5,600 | T. cruzi beta-gal in NIH3T3, GalScreen luminescence, 90 h | shares compounds with T cruzi growth-1 | inhibition, % at 8.35 µM;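 active = mean replicate inhibition above about 95% and at least 55% of replicates individually reaching it, limit read from the data; inconclusive = only one of the two criteria is met; inactive = neither criterion is met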
T cruzi growth-3 – inhibitors of T. cruzi proliferation; shares compounds with T cruzi growth-1; hit rate 21% among 5,600; inhibition, % at 2.09 µM; T. cruzi beta-gal in NIH3T3, GalScreen luminescence, 90 h;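 active = mean inhibition above about 95%, with at least 55% of replicates also reaching it, limit read from the data; inconclusive = meets just one of the two conditions; inactive = meets neither condition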
3T3 cytotox – cytotoxicity in mouse NIH/3T3 fibroblasts; cytotoxicity (signal decrease), % at 8.35 µM; shares compounds with T cruzi growth-1; NIH/3T3 viability, CellTiter-Glo ATP luminescence, 90 h; hit rate 14% among 5,600;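 active = mean signal decrease across replicates above about 35% based on untreated-well scatter, with enough replicates individually passing, limit read from the data; inconclusive = no rule stated though some were filed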
NIH3T3 tox 2 – NIH/3T3 (mouse) viability loss; shares compounds with T cruzi growth-1; NIH/3T3 viability, CellTiter-Glo ATP luminescence, 90 h; inhibition, % at 24.9 µM; hit rate 56% among 5,600; AID 651744;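 active = mean loss of cell viability signal at or above a set limit, and enough replicates individually reaching it; inconclusive = meets only the mean limit or only the replicate share; inactive = meets neither condition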
Of the large screens only hits and unclear results are named; the others gave an inactive call (follow-up assays come after a bar, where shown); ! = not active in a repeat. Sampled rows, rich in hits. Any-hit rate of the full collection: about 6.7%.

Cc1ccc(-c2ccc3c(c2)O[C@H](CN(C)Cc2cccnc2)[C@@H](C)CN([C@H](C)CO)S3(=O)=O)cc1	Pf Dd2 growth inconclusive, T cruzi growth-1 119 | T cruzi growth-2 99 | T cruzi growth-3 112 | 3T3 cytotox 80 | NIH3T3 tox 2 92
COCC#Cc1ccc2c(c1)O[C@H](CN(C)S(=O)(=O)c1ccc(C)cc1)[C@H](C)CN([C@H](C)CO)S2(=O)=O	none
C[C@@H]1CN([C@@H](C)CO)C(=O)Cc2cc(NC(=O)Nc3ccccc3)ccc2O[C@@H]1CN(C)Cc1ccncc1	none (no result: C diff HTS)
CN(C)C(=O)c1ccc(-c2ccc([C@@H]3[C@H](CO)N4CCCCN(Cc5cccnc5)C[C@@H]34)cc2)cc1	none
O=C(C1CCC1)N1CCCCN2[C@H](C1)[C@@H](c1ccc(C#CC3(O)CCCC3)cc1)[C@@H]2CO	none
Cn1cnc(CCNC(=O)C[C@H]2CC[C@H]3[C@@H](COC[C@H](O)CN3C(=O)Nc3ccccc3)O2)c1	none
CC(C)CC#Cc1ccc2c(c1)O[C@H](CN(C)C(=O)c1ccccc1)[C@@H](C)CN([C@@H](C)CO)S2(=O)=O	T cruzi growth-1 122.4 | T cruzi growth-2 102.5 | T cruzi growth-3 inactive | 3T3 cytotox inactive | NIH3T3 tox 2 104.9
C[C@@H]1CN([C@@H](C)CO)C(=O)c2cccc(NC(=O)c3cnccn3)c2O[C@H]1CN(C)Cc1ccc(C(=O)Nc2ccccc2N)cc1	Pf Dd2 growth -92.8, T cruzi growth-1 112.4 | T cruzi growth-2 106.7 | T cruzi growth-3 inactive | 3T3 cytotox inactive | NIH3T3 tox 2 41.9
CN(C)C(=O)c1ccc(-c2ccc3c(c2)[C@@H]2[C@@H](CCN2Cc2ccc4c(c2)OCO4)[C@H](CO)N3)cc1	none
C[C@H]1CCCCO[C@H](CN(C)S(=O)(=O)c2ccccc2)[C@@H](C)CN([C@@H](C)CO)C(=O)c2cc(NC(=O)Nc3ccc(F)cc3)ccc2O1	T cruzi growth-1 106 | T cruzi growth-2 110 | T cruzi growth-3 inactive | 3T3 cytotox inactive | NIH3T3 tox 2 inactive
COc1cccc(S(=O)(=O)N(C)C[C@H]2Oc3ncc(C#CCC(C)C)cc3C(=O)N([C@@H](C)CO)C[C@@H]2C)c1	T cruzi growth-1 inconclusive | T cruzi growth-2 111 | T cruzi growth-3 inactive | 3T3 cytotox inactive | NIH3T3 tox 2 73
CCNC(=O)C[C@@H]1CC[C@H]2[C@@H](COC[C@H](O)CN2Cc2ccccc2F)O1	none (no result: C diff HTS)
C[C@H](CO)N1C[C@H](C)[C@H](CN(C)C(=O)c2ccncc2)OCCCC[C@H](C)Oc2ccc(NC(=O)C3CCCCC3)cc2C1=O	none
Cc1noc(C)c1S(=O)(=O)Nc1cccc2c1O[C@H](CN(C)Cc1ccncc1)[C@H](C)CN([C@H](C)CO)C2=O	none
COc1ccc(C#Cc2ccc3c(c2)O[C@@H](CN(C)C(=O)Nc2cccc(OC)c2)[C@@H](C)CN([C@@H](C)CO)S3(=O)=O)cc1	Pf Dd2 growth -90, T cruzi growth-1 inconclusive (no result: C diff HTS) | T cruzi growth-2 105 | T cruzi growth-3 108 | 3T3 cytotox 37 | NIH3T3 tox 2 34
O=C(c1ccccc1)N1CC(=O)N2[C@@H](CO)[C@@H](c3ccc(C#Cc4ccccc4)cc3)[C@@H]2C1	none (no result: T cruzi growth-1)
C[C@H]1CN([C@@H](C)CO)C(=O)c2cc(C#CCc3ccccc3)cnc2O[C@@H]1CN(C)CC1CCCC1	Pf Dd2 growth -88, T cruzi growth-1 109 | T cruzi growth-2 103 | T cruzi growth-3 inconclusive | 3T3 cytotox inactive | NIH3T3 tox 2 103
COc1ccccc1C#Cc1ccc2c(c1)[C@@H]1[C@@H](CCN1C(=O)c1ccccc1)[C@@H](CO)N2	T cruzi growth-1 104 | T cruzi growth-2 106 | T cruzi growth-3 inactive | 3T3 cytotox inactive | NIH3T3 tox 2 inactive
Cc1ccc(-c2ccc3c(c2)O[C@H](CN(C)Cc2cncnc2)[C@H](C)CN([C@H](C)CO)S3(=O)=O)cc1	none (no result: C diff HTS, T cruzi growth-1)
C[C@H](CO)N1C[C@H](C)[C@@H](CN(C)Cc2ccc3c(c2)OCO3)Oc2ccc(NS(=O)(=O)c3ccc(Cl)cc3)cc2CC1=O	none
O=C(CN1CCOCC1)N1CC(=O)N2[C@H](CO)[C@@H](c3ccc(/C=C/c4ccccc4)cc3)[C@@H]2C1	none (no result: T cruzi growth-1)
COc1ccc(C#Cc2ccc3c(c2)O[C@H](CN(C)C(=O)Nc2cccc(OC)c2)[C@@H](C)CN([C@@H](C)CO)S3(=O)=O)cc1	Pf Dd2 growth -85, T cruzi growth-1 109 (no result: C diff HTS) | T cruzi growth-2 100 | T cruzi growth-3 110 | 3T3 cytotox inconclusive | NIH3T3 tox 2 inactive
CO[C@H]1CN(C)C(=O)c2ccc(NC(=O)NC(C)C)cc2OC[C@@H](C)N(Cc2cncnc2)C[C@@H]1C	none (no result: C diff HTS, Pf Dd2 growth)
Cc1noc(C)c1S(=O)(=O)Nc1ccc2c(c1)C(=O)N([C@@H](C)CO)C[C@@H](C)[C@@H](CN(C)Cc1ccc(C(=O)Nc3ccccc3N)cc1)O2	T cruzi growth-1 inconclusive (no result: C diff HTS) | T cruzi growth-2 100 | T cruzi growth-3 inactive | 3T3 cytotox inactive | NIH3T3 tox 2 33
C[C@@H]1CN([C@H](C)CO)S(=O)(=O)c2ccc(-c3cccc(C#N)c3)cc2O[C@H]1CN(C)C(=O)c1ccc(F)cc1	none
C[C@@H]1CN([C@H](C)CO)C(=O)c2cc(-c3cccc(C#N)c3)cnc2O[C@H]1CN(C)Cc1ccncc1	none
CCN(C[C@@H]1[C@@H](c2ccccc2)[C@@H](CO)N1CC1CC1)C(=O)c1ccccc1F	none (no result: T cruzi growth-1)
C[C@H](O)C#Cc1cnc2c(c1)C(=O)N([C@@H](C)CO)C[C@@H](C)[C@H](CN(C)C(=O)Cc1ccccn1)O2	none
CCN1[C@H](C(=O)Nc2ccccc2)[C@@H](CO)[C@@H]2Cn3c(ccc(-c4ccncc4)c3=O)[C@@H]21	none
Cc1ccc(S(=O)(=O)N2C[C@H](O)COC[C@H]3O[C@H](CC(=O)NCC4CCCCC4)CC[C@@H]32)cc1	none (no result: C diff HTS)
C[C@H](CO)N1C[C@H](C)[C@H](CN(C)Cc2ccc(Cl)c(Cl)c2)Oc2ccc(NC(=O)Nc3cccc4ccccc34)cc2CC1=O	none
COc1cccc(S(=O)(=O)N(C)C[C@@H]2Oc3ncc(C#CCC(C)C)cc3C(=O)N([C@@H](C)CO)C[C@@H]2C)c1	none
CC(=O)N(C)C[C@@H]1Oc2cc(C#Cc3ccccc3F)ccc2S(=O)(=O)N([C@H](C)CO)C[C@@H]1C	none
CO[C@H]1CN(C)C(=O)c2cc(NS(C)(=O)=O)ccc2OC[C@H](C)N(Cc2nccs2)C[C@@H]1C	none (no result: C diff HTS)
C[C@@H]1CCCCO[C@H](CN(C)Cc2ccc(C(F)(F)F)cc2)[C@@H](C)CN([C@@H](C)CO)C(=O)c2cc(NS(C)(=O)=O)ccc2O1	none
